In ChEMBL document CHEMBL4513146, “CO-ADD screening of Karazin Kharkiv National University (Ukraine) compounds”:
Among all 23,000 compounds or so, about 30 (0.1%) showed an effect of 50% or more. This excerpt belongs to a sample that is enriched for strong results. Entries with a potency or affinity are not part of this list.

What follows are compounds tested on Pseudomonas aeruginosa. Conditions: Concentration 32 ug.mL-1;; ASSAY_TEST Inhibition of Bacterial Growth; detection method Absorption (OD600); MEDIA CAMHB; plate type 384well; NBS; CORNING #3640; time 18 hr.

Row | Structure (SMILES) | Inhibition
1 | COc1ccc(-c2cc3c4nn(CC(=O)Nc5ccc(F)cc5)c(=O)n4ccn3n2)cc1 | -1.39%
2 | O=C(CSc1nnc2c(=O)n(Cc3ccc(F)cc3)ccn12)NC1CCCC1 | 8.47%
3 | Cc1ccc(Oc2nccn3c(=O)n(CC(=O)Nc4ccc(Cl)cc4F)nc23)cc1 | 0.79%
4 | Cc1cccc(N(Cc2ccc(F)cc2)S(=O)(=O)c2cccn3c(C)nnc23)c1 | 11.57%
5 | COc1cccc(CSc2nnc3c(=O)n(-c4ccc(Br)cc4)ccn23)c1 | 16.71%
6 | Cc1ccccc1Oc1nccn2c(=O)n(CC(=O)Nc3ccc(Cl)c(Cl)c3)nc12 | 3.97%
7 | O=C(Cn1nc2c(Sc3ccccc3)nccn2c1=O)Nc1ccc(Br)cc1F | 11.79%
8 | COc1ccc(CNC(=O)CCc2nnc3c4cc(-c5ccc(Cl)cc5)nn4ccn23)cc1OC | 9.37%
9 | O=C(Cn1nc2c(Sc3ccccc3)nccn2c1=O)Nc1ccc2c(c1)OCCO2 | 17.83%
